Read-out in assay [1]: Interleukin-1 alpha (IL1a), IL1A (gene 3552)
The experiment in a line: BSK_LPS_IL1a: BioMAP Diversity Plus: LPS Assay for Interleukin-1 alpha (IL1a) Biomarker Activity (AID 2283080). The conditions noted are these: primary human HUVEC with PBMC; actives raise or lower the signal. In short, it runs like this:
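ELISA read-out of IL-1 alpha from a human primary vascular co-culture (endothelium plus PBMC) under LPS, sampled 24 hours post-dosing. Activity was fitted in both directions relative to DMSO controls.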

Read-out in assay [2]: Monocyte Chemoattractant Protein-1 (MCP1), CCL2 (gene 6347)
Briefly: BSK_LPS_MCP1: BioMAP Diversity Plus: LPS Assay for Monocyte Chemoattractant Protein-1 (MCP1) Biomarker Activity (AID 2283081).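 For AC50: secreted MCP-1 protein quantified by ELISA in culture supernatant.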 The conditions noted are these: primary human HUVEC with PBMC; actives raise or lower the signal. In short, it runs like this:
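Human endothelial–PBMC co-cultures were dosed with chemical, then LPS-driven MCP-1 levels were quantified by ELISA at 24 h. Activity in either direction was fitted versus DMSO negative control.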

The nature of assay [3]: BSK_LPS_PGE2: BioMAP Diversity Plus: LPS Assay for Prostaglandin E2 (PGE2) Biomarker Activity (AID 2283082).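 For AC50: secreted prostaglandin E2 measured by ELISA in LPS-stimulated co-culture.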 The note with it: primary human HUVEC with PBMC; actives raise or lower the signal. In short, it runs like this:
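Primary human endothelial cells and blood mononuclear cells, co-cultured with LPS, receive test chemical; PGE2 ELISA follows at 24 h, with SRB-stained parallel cultures flagging cytotoxicity.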

Read-out in assay [4]: Macrophage colony-stimulating factor (MCSF), CSF1 (gene 1435)
Briefly: BSK_LPS_MCSF: BioMAP Diversity Plus: LPS Assay for Macrophage colony-stimulating factor (MCSF) Biomarker Activity (AID 2283083). The note with it: primary human HUVEC with PBMC; actives raise or lower the signal. A digest of the protocol:
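ELISA readout of M-CSF after 24 h compound exposure in a human endothelial/PBMC co-culture. Activity, in either direction, is fitted relative to DMSO vehicle.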

Read-out in assay [5]: Tissue Factor, F3 (gene 2152)
Briefly: BSK_LPS_TissueFactor: BioMAP Diversity Plus: LPS Assay for Tissue Factor Biomarker Activity (AID 2283084). The conditions noted are these: primary human HUVEC with PBMC; actives raise or lower the signal. A digest of the protocol:
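ELISA signal for cell-surface Tissue Factor (CD142) was read 24 h after compound dosing of an LPS-stimulated human endothelial–PBMC primary co-culture. Gain or loss of signal was scored relative to DMSO.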

Read-out in another assay: CD38, CD38 (gene 952)
The experiment in a line: BSK_SAg_CD38: BioMAP Diversity Plus: SAg Assay for CD38 Biomarker Activity (AID 2283087). The conditions noted are these: primary human HUVEC with PBMC; actives raise or lower the signal. A digest of the protocol:
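Measures CD38 on a human endothelial/PBMC co-culture driven by SEB and TSST-1, 24 h after compound exposure, using ELISA with fluorescence detection; DMSO defines baseline for bidirectional curve fitting.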

Read-out in the next assay: CD40, CD40 (gene 958)
Briefly: BSK_SAg_CD40: BioMAP Diversity Plus: SAg Assay for CD40 Biomarker Activity (AID 2283088). The note with it: primary human HUVEC with PBMC; actives raise or lower the signal. In short, it runs like this: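 Compounds were dosed onto a human primary endothelial–PBMC co-culture, and after 24 h CD40 was quantified by ELISA using a fluorescence signal. Activity in either direction was fitted relative to DMSO.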

Read-out in another assay: CD69, CD69 (gene 969)
The experiment in a line: BSK_SAg_CD69: BioMAP Diversity Plus: SAg Assay for CD69 Biomarker Activity (AID 2283089).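 For AC50: cell surface CD69 protein quantified by ELISA with fluorescence detection.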 The conditions noted are these: primary human HUVEC with PBMC; actives raise or lower the signal. In short, it runs like this:
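Endothelial/PBMC co-culture; chemical added; 24 h incubation; CD69 ELISA with fluorescence detection; bidirectional fit vs DMSO.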

Read-out in assay [6]: Monocyte Chemoattractant Protein-1 (MCP1), CCL2 (gene 6347)
The experiment in a line: BSK_SAg_MCP1: BioMAP Diversity Plus: SAg Assay for Monocyte Chemoattractant Protein-1 (MCP1) Biomarker Activity (AID 2283090). The note with it: primary human HUVEC with PBMC; actives raise or lower the signal. In short, it runs like this: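 Values derive from bidirectional fitting of ELISA-measured MCP1 against DMSO controls. Readings were taken 24 h after dosing human vascular endothelial cells co-cultured with peripheral blood mononuclear cells under superantigen stimulation.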

Read-out in assay [7]: E-selectin (Homo sapiens) (UniProt P16581)
Briefly: BSK_SAg_Eselectin: BioMAP Diversity Plus: SAg Assay for Eselectin Biomarker Activity (AID 2283091). The note with it: primary human HUVEC with PBMC; actives raise or lower the signal. A digest of the protocol: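 Co-culture: HUVEC + PBMC. Dose compound; 24 h. ELISA for E-selectin. Bidirectional fit vs DMSO.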

Read-out in assay [8]: Monokine induced gamma interferon (MIG), CXCL9 (gene 4283)
The experiment in a line: BSK_SAg_MIG: BioMAP Diversity Plus: SAg Assay for Monokine induced gamma interferon (MIG) Biomarker Activity (AID 2283092). The note with it: primary human HUVEC with PBMC; actives raise or lower the signal. In short, it runs like this: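 Measures CXCL9 protein by ELISA in a human vascular primary-cell co-culture (umbilical vein endothelium with PBMC) 24 h after chemical addition. Activity is scored up or down from the DMSO control.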

A short description of assay [9]: BSK_SAg_PBMCCytotoxicity: PBMC Cytotoxicity Assessment in the BioMAP Diversity Plus: SAg Assay (AID 2283093).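 For AC50: PBMC superantigen activated with SEB plus TSST-1 one hour after compound addition.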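 Note: PBMC viability measured as Alamar Blue reduction fluorescence at 546/580 nm; fitted both ways against DMSO so a hit may be loss or gain of signal.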 The conditions noted are these: primary human HUVEC with PBMC. A digest of the protocol:
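Alamar Blue reduction (6 h, 546/580 nm) reports PBMC cytotoxicity after 90 h superantigen activation (SEB, TSST-1; 20 ng/mL final each) with 1 h compound pre-treatment. Gain or loss of signal fitted versus DMSO.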

Read-out in assay [10]: Interleukin-8 (IL8), CXCL8 (gene 3576)
The experiment in a line: BSK_SAg_IL8: BioMAP Diversity Plus: SAg Assay for Interleukin-8 (IL8) Biomarker Activity (AID 2283094). The note with it: primary human HUVEC with PBMC; actives raise or lower the signal. In short, it runs like this: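 Primary human endothelial cells with PBMC, exposed 24 h; IL-8 determined by ELISA, analysed bidirectionally relative to DMSO.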

A short description of assay [11]: BSK_SAg_Proliferation: Cell Proliferation Assessment in the BioMAP Diversity Plus: SAg Assay (AID 2283095).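 Note: relative cell number as total protein by SRB absorbance in sub-confluent culture.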 The conditions noted are these: primary human HUVEC with PBMC. A digest of the protocol:
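A human primary co-culture of umbilical vein endothelium and blood mononuclear cells receives compound; relative cell number is quantified at 96 h by SRB staining and 560 nm absorbance, with DMSO-referenced bidirectional curve fitting.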

Assay [12] is described as follows: BSK_SAg_SRB: Viability Assessment in the BioMAP Diversity Plus: SAg Assay (AID 2283096).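 Note: cells read one day after compound addition; hits may be either gain or loss of signal compared with DMSO.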 The note with it: primary human HUVEC with PBMC. In short, it runs like this:
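This overt-cytotoxicity endpoint quantifies protein in human endothelial/PBMC co-cultures at 24 h using SRB absorbance (560 nm) after trichloroacetic acid fixation. Values reflect signal change from the DMSO negative control, fitted bidirectionally.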

Read-out in assay [13]: Tumor necrosis factor (Homo sapiens) (UniProt P01375)
Briefly: BSK_LPS_TNFa: BioMAP Diversity Plus: LPS Assay for Tumour Necrosis Factor alpha (TNFa) Biomarker Activity (AID 2283085).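 For AC50: TNFa protein level quantified by ELISA in the co-culture.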 The note with it: primary human HUVEC with PBMC; actives raise or lower the signal. In short, it runs like this: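 ELISA-based TNFa endpoint in a human endothelial–PBMC co-culture sampled 24 h post-exposure. Curves were fitted in both directions using DMSO as baseline of activity.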

Read-out in assay [14]: Vascular cell adhesion molecule 1 (VCAM1), VCAM1 (gene 7412)
The experiment in a line: BSK_LPS_VCAM1: BioMAP Diversity Plus: LPS Assay for Vascular cell adhesion molecule 1 (VCAM1) Biomarker Activity (AID 2283086). The note with it: primary human HUVEC with PBMC; actives raise or lower the signal. In short, it runs like this:
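Measured by ELISA: VCAM-1 in LPS-activated HUVEC/PBMC co-cultures 24 h after treatment. Values reflect bidirectional fitting with DMSO as baseline.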

Molecules are shown by their SMILES. Several values for one entry are separate records, joined by “and”; a condition that tells them apart may be missing. Equal entries are not always repeated. A structure can be active in one record and inactive in another. Activity calls are given as the source filed them. Rule for the calls: active = hit-call score of the fitted dose curve at least 0.9, where 1 is the maximum; inactive = score below 0.9.

Chain of E-selectin (Homo sapiens) (P16581 whole entry, looked up): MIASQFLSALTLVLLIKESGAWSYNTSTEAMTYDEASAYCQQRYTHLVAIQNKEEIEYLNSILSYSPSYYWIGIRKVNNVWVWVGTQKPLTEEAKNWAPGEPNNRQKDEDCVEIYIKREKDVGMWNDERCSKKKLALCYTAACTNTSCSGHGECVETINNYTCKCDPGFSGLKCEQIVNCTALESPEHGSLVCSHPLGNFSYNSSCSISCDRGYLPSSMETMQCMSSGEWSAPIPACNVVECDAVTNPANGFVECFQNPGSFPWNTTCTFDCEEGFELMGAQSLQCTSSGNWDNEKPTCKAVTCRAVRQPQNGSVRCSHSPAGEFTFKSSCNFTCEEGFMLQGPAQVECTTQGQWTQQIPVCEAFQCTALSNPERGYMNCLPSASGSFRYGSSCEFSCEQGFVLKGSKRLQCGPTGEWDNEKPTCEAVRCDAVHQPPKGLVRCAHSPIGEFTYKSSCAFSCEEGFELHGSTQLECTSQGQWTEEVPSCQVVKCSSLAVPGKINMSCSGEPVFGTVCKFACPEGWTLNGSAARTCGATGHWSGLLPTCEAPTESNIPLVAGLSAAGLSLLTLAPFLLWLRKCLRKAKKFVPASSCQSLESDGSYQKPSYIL
Chain of Tumor necrosis factor (Homo sapiens) (P01375 whole entry, looked up): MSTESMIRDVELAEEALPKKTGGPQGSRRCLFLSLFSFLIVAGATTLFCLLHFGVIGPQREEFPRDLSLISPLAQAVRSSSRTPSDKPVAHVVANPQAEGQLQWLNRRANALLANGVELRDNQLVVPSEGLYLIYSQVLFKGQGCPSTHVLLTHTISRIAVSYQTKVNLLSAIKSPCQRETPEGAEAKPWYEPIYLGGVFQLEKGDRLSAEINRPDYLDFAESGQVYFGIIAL

Regarding `O=C(c1ccccc1)c1ccccc1`, the outcome was “inactive” in assay [1]; “inactive” in assay [2]; “inactive” in [4]; “inactive” in [5]; “inactive” in the assay with CD38, CD38 (gene 952); “inactive” with CD40, CD40 (gene 958). The outcome with CD69, CD69 (gene 969) was “inactive”; in assay [6], “inactive”; in assay [7] it was “inactive”; in assay [8], “inactive”; in assay [9], “inactive”; in [10] it was “inactive”. Besides, the outcome in assay [11] and in assay [12] was inactive. The AC50 in assay [3] is 569 nM (active).
Regarding `CCCCC(CC)C(=O)OCCOCCOCCOCCOC(=O)C(CC)CCCC` (centres undefined), the outcome was “inactive” in assay [2]; “inactive” in assay [3]; “inactive” in [5]; “inactive” in assay [13]; “inactive” with CD38, CD38 (gene 952); “inactive” in the assay with CD40, CD40 (gene 958). Also, the outcome is “inactive” with CD69, CD69 (gene 969); “inactive” in assay [6]; “inactive” in assay [7]; “inactive” in [8]; “inactive” in assay [9]; “inactive” in assay [10]. Besides, the outcome in assay [11] and in assay [12] was inactive. Moreover, the AC50 in assay [4] is 20 µM (active).
With `CCCCCCCCCCCC`, the concentration at half-maximal activity (AC50) in [2] was 36.3 µM (active); in [3], 12.9 µM (active) and 14 µM (active); in [5], 16.7 µM (active); in [11] it was 36.6 µM (active). Besides, the outcome is “inactive” in assay [2]; “inactive” in [4]; “inactive” in assay [5]; “inactive” with CD38, CD38 (gene 952); “inactive” in the assay with CD40, CD40 (gene 958); “inactive” in the assay with CD69, CD69 (gene 969). The outcome in [6], in [7], in assay [8], in [9], in assay [10] and in [11] was inactive. In assay [12], the outcome was inactive.
Regarding `Cc1[nH]nc2c1N=C(c1ccccc1Cl)c1cc([N+](=O)[O-])ccc1N2`, the AC50 in assay [2] was 5.17 µM (active); in [3] it was 2360 nM (active); in assay [4] it was 3.38 µM (active); in assay [5] it was 4.61 µM (active); in [13], 4.86 µM (active); with CD38, CD38 (gene 952), 5.77 µM (active). The AC50 with CD40, CD40 (gene 958) was 4.7 µM (active); in the assay with CD69, CD69 (gene 969) it was 3.81 µM (active); in [6], 3.44 µM (active); in assay [7] it was 4.48 µM (active); in assay [8] it was 8.28 µM (active); in assay [10], 0.893 µM (active). The concentration at half-maximal activity (AC50) in assay [11] was 1.94 µM (active); in [12] it was 2.15 µM (active). For the same compound, the result in assay [9] was inactive.
As to `O=C(NCc1ncc(C(F)(F)F)cc1Cl)c1c(Cl)cccc1Cl`, the result in assay [1], in assay [2], in assay [3], in assay [4], in assay [5] and in assay [13] was inactive. For the same compound, the outcome is “inactive” in the assay with CD38, CD38 (gene 952); “inactive” with CD40, CD40 (gene 958); “inactive” in the assay with CD69, CD69 (gene 969); “inactive” in assay [6]; “inactive” in assay [7]; “inactive” in [8]. Further, the result in assay [9], in assay [10], in [11] and in assay [12] was inactive.
For the compound `OCCN1CN(CCO)CN(CCO)C1`, the concentration at half-maximal activity (AC50) in assay [1] is 31.4 µM (active); in assay [2] it was 13.1 µM (active); in [4], 25.7 µM (active); in assay [5] it was 20 µM (active); in assay [14], 31.1 µM (active); with CD38, CD38 (gene 952) it was 31.6 µM (active). Moreover, the AC50 with CD40, CD40 (gene 958) was 31.1 µM (active); with CD69, CD69 (gene 969) it was 38.7 µM (active); in assay [6], 20 µM (active); in assay [7] it was 20 µM (active); in assay [8], 33.1 µM (active); in [9] it was 27 µM (active). In addition, the AC50 in [10] is 13.1 µM (active); in [11] it was 26 µM (active); in [12], 33.4 µM (active). Further, the result in [3] was inactive.

Source of the values: PubChem BioAssay (EPA / NIEHS).
